Measured potencies and affinities stand elsewhere. The source made the active and inactive calls.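 The calls were made as follows: active = cell killing with a fitted half-effect concentration at or below twice the top valid dose; inconclusive = flat curve with 30 to 70 percent drop, or poor fit; inactive = the rest.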
Experiment: viability loss in HEK293T kidney cells – cell-based, ATP luminescence, cherry-pick, set 6, cytotoxicity control, dose response (AID 1053126)
Conditions: CellTiter-Glo ATP luminescence, 72 h; series mostly up to 26 µM

| SMILES | outcome |
| --- | --- |
| COc1c(Cl)cc(-c2noc(C)c2C(=O)NCc2ccc3c(c2)OCO3)cc1Cl | inactive |
| CCOc1ccccc1N=c1oc2cc(O)ccc2cc1C(=O)NCC1CCCO1 (stereo not drawn) | inactive |
| CCCOc1ccccc1/C=C1\SC(N)=NC1=O | inactive |
| CC(C)c1ccc(/C=C2\Oc3c(ccc(O)c3CN3CCN(C)CC3)C2=O)cc1 | inactive |
| CCOc1ccc2nc(NCCCNS(=O)(=O)c3ccc(F)cc3)c(C#N)cc2c1 | inactive |
| O=C(NNc1c2ccccc2nc2ccccc12)c1ccc(O)cc1 | inactive |
| O=c1oc2c(CN3CCN(CCO)CC3)c(O)ccc2cc1-c1ccccn1 | inactive |
| Cc1ccc(S(=O)(=O)Nc2ccc(Nc3ccccc3)cc2)cc1 | inactive |
| O=C(Nc1ccc(-c2ccco2)cc1)C1CCCN(Cc2ccco2)C1 (stereo not drawn) | inactive |
| Nn1c(SCC(=O)N2CCCC2)nnc1-c1cccs1 | inactive |
| O=C(CCCN1C(=O)CSc2ncccc21)N1CCN(Cc2ccccc2)CC1 | inactive |
| O=c1oc2c(CN3CCCCC3)c(O)ccc2cc1-c1nc2ccccc2[nH]1 | inactive |
| Cc1ccc2c(c1)N(C(=O)CCC(=O)NCCCN1CCOCC1)CC(C)O2 (stereo not drawn) | inactive |
| Cn1cnc(S(=O)(=O)Nc2ccc(OC(F)(F)F)cc2)c1 | inactive |
| CSCCC1(C(=O)O)NC(c2ccccc2O)C2C(=O)N(C(C)C)C(=O)C21 (stereo not drawn) | inactive |
| CCc1nnc(NC(=O)c2ccc(-c3ccccc3F)o2)s1 | inactive |
| CC1=C(C(=O)N2CCN(c3cc(C)ccc3C)CC2)C2(CCCCC2)OC1=O | inactive |
| CC(C)CCn1c(CN2CC(C)OC(C)C2)nc2c1c(=O)n(C)c(=O)n2C (stereo not drawn) | inactive |

Source: PubChem BioAssay AID1053126 (Broad Institute, 2014)
